# Test system: HepG2
# Experiment: GSK_TCMDC: Percent inhibition of human HepG2 cell line. Test compounds present at 10uM.
# Assay type: functional
row,Structure (SMILES),Inhibition
1,CCN(CC)/C(=N/C(=N)NCc1ccc(Cl)cc1)NCCCCCCN/C(=N\C(=N)NCc1ccc(Cl)cc1)N(CC)CC,18%
2,CN1CCC(c2csc3ccc(NC(=O)Nc4ccc(-c5ccncc5)c5ccccc45)cc23)CC1,8%
3,Cc1ccc(S(=O)(=O)N(CCCN2CCN(C)CC2)Cc2csc(-c3ccc(CNCc4ccccc4)cc3)n2)cc1.O=C(O)C(F)(F)F,15%
4,CCCCCCNC(=O)C1Cc2c([nH]c3ccccc23)C2(CCN(CCc3ccccc3)CC2)N1 (stereo not given),41%
5,Cc1ccc2c(=O)n(C)c(=O)n(C)c2n1,15%
6,Cc1nc(NC(=N)N)nc2cc3c(cc12)CCC3.Cl,17%
7,FC(F)(F)c1ccc2[nH]c(-c3cccc(-c4cccc(CN5CCN(c6ccncc6)CC5)c4)c3)nc2c1.O=C(O)C(F)(F)F,93%
8,CN(C)CCN(C)Cc1nc(-c2ccc3c(Nc4ccc(Oc5ccccc5)cc4)ccnc3c2)cs1,27%
9,O=S(=O)(c1ccccc1C(F)(F)F)C1CC2CCC(C1)N2S(=O)(=O)c1ccc(Cl)c(C(F)(F)F)c1 (stereo not given),4%
10,CS(=O)(=O)O.O=[N+]([O-])c1ccc(CNCCCCCCNCc2ccc([N+](=O)[O-])c3ccccc23)c2ccccc12,88%
11,COc1ccc(OC)c(Cc2cnc3nc(N)nc(N)c3c2C)c1 [PIRITREXIM],68%
12,CN1CCC(C(=O)Nc2ccc(-c3cccc(-c4nc5cc(F)ccc5[nH]4)c3)cc2)CC1,19%
13,CC(C)N1CCC(N(Cc2ccc(-c3ccc(C(F)(F)F)cc3)cc2)C(=O)Cn2c(CCc3cccc(F)c3F)nc(=O)c3cccnc32)CC1.O=C(O)C(O)C(O)C(=O)O,100%
14,CC(C)c1nc(N2CCN(C(=S)NCc3ccccc3)CC2)c(C#N)c2c1COC(C)(C)C2,0%
15,O=c1cc(NCCC(CNCc2cc3ccccc3o2)NCc2cc(Br)cc(Br)c2)[nH]c2ccccc12 (stereo not given),6%
16,Cc1cccc2nc(-c3cccc(-c4ccc(C(=O)N5CCCCC5C(C)O)cc4)c3)[nH]c12 (stereo not given),26%
17,O=C(Nc1cccc(CN2CCN(Cc3ccc(O)cc3)CC2)c1)c1cccc(C(F)(F)F)c1.O=C(O)C(F)(F)F,21%
18,Cc1[nH]n(-c2cccc(C(F)(F)F)c2)c(=O)c1-c1ccc(Cl)cc1,7%
19,CCc1c(C)nc2nc(Cc3cccc(F)c3)nn2c1N1CCN(c2ccccn2)CC1,0%
20,Cl.O=C(NC1CCC(CCN2CCc3ccc(-c4cnccn4)cc3CC2)CC1)c1cccc(-n2cccn2)c1 (stereo not given),23%

row,Structure (SMILES),Inhibition
1,Cc1cccc2nc(-c3cccc(-c4ccc(NC(=O)C(C)C(=O)NC(C)C)cc4)c3)[nH]c12 (stereo not given),13%
2,S=C(NCCN1CCOCC1)Nc1ccccc1,3%
3,Cc1cccnc1Nc1nc(-c2ccccn2)cs1,60%
4,CC(=O)Nc1ccc(CNC2Cc3ccc(-c4ccc(Cl)c(Cl)c4)cc3C2)cc1 (stereo not given),49%
5,COc1cccc(NC(=O)Nc2ccc(C)c(-c3ccc(C(=O)Nc4ccncc4)cc3)c2)c1,45%
6,Cc1onc(-c2ccccc2)c1-c1nc(NC2CCCC(C)C2)no1 (stereo not given),22%
7,CCCCOc1ccc(-c2nc3ccccc3[nH]2)cc1,21%
8,Nc1ncc(-c2cn[nH]c2)cc1-c1nc2ccc(F)cc2[nH]1,38%
9,Cl.O=C(Nc1cccc(Cl)c1Cl)N1CCc2cc3nccc(N4CCN5CCC[C@H]5C4)c3cc21,9%
10,Cn1cnc(CCNC(=O)c2ccc(-c3cccc(-c4nc5cc(C(F)(F)F)ccc5[nH]4)c3)cc2)c1,25%
11,CC(=O)Nc1ccc(Cl)c(Cl)c1,5%
12,COc1cccc(Nc2nccc(NCC(O)c3ccc(C(F)(F)F)cc3)n2)c1 (stereo not given),14%
13,O=C(NCc1cccc(CN2CCOCC2)c1)c1cc(Br)cc(N2CCN(c3ccncc3)CC2)c1.O=C(O)C(F)(F)F,25%
14,Cc1c(C(=O)N2CCCC(C(F)(F)F)C2)sc2cccc(F)c12 (stereo not given),0%
15,O=C(NC1CC1)c1ccc(Cn2c(SCc3cccc(Cl)c3)nc3ccccc3c2=O)cc1,2%
16,CCN(CCN(C)C)Cc1ccc(-c2ccc(NS(=O)(=O)c3cccc4cccnc34)cc2)cc1.O=C(O)C(F)(F)F,16%
17,CO/C(=C\C=C\c1cc2cc(Cl)c(Cl)cc2[nH]1)C(=O)NC1CC2CCCC(C1)N2C (stereo not given),42%
18,CS(=O)(=O)NCCCNCc1ccc(-c2ccc(-c3nc4cc(C(F)(F)F)ccc4[nH]3)s2)cc1.O=C(O)C(F)(F)F,21%
19,Cc1cc(=NN=Cc2ccc(Cl)cc2)c2cc(F)ccc2[nH]1,6%
20,CCOc1ccc(Nc2ccc3nonc3c2S(=O)(=O)Nc2ccc(OCC)cc2)cc1,6%

# Source: ChEMBL document CHEMBL1157539, “Thousands of chemical starting points for antimalarial lead identification” (Nature, 2010)
